Laboratory results: publication PMC4336329 (PLoS ONE, 2015)
Out of some 310,000 compounds screened, about 14,000 (4.5%) showed an effect of 50% or more. The effect is printed as a negative number. This excerpt belongs to a sample that is enriched for strong results.

Molecular target: human ether-à-go-go-related gene (hERG) potassium channel (human, UniProt Q12809)
Experiment: primary screen, population patch clamp on CHO cells stably expressing hERG; higher = less effect of the substance
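Also: peak tail current of the secondary pulse compared with the same well before compound.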

Chain of human ether-à-go-go-related gene (hERG) potassium channel (Q12809 whole entry, looked up): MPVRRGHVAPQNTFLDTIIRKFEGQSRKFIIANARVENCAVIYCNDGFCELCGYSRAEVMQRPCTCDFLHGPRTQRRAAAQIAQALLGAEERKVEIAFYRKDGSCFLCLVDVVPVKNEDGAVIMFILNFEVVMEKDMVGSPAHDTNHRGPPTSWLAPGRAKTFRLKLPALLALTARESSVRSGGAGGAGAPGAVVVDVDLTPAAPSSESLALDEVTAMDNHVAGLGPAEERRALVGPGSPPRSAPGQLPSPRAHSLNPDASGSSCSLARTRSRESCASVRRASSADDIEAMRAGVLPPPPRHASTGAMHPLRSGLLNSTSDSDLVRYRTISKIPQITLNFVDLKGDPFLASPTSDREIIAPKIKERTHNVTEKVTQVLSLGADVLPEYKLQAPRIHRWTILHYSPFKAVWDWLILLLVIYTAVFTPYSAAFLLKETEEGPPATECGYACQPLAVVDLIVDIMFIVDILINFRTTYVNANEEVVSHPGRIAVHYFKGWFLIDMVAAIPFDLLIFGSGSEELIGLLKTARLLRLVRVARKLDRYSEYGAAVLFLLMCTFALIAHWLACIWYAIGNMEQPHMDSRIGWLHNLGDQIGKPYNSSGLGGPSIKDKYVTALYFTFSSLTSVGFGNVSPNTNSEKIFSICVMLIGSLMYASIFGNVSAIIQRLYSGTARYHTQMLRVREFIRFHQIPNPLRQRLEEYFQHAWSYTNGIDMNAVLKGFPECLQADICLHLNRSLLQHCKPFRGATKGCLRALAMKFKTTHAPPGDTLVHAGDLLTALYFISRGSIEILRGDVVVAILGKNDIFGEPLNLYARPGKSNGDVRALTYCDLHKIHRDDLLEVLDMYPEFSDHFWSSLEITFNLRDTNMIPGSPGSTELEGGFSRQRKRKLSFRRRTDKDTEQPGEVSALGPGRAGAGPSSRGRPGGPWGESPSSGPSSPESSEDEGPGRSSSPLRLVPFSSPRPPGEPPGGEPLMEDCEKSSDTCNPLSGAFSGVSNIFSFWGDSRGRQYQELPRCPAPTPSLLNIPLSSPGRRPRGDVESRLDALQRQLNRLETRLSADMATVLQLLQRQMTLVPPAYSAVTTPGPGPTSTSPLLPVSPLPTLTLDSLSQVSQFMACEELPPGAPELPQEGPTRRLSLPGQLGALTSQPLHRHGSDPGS

SMILES | hERG current change (%, negative = inhibition) at 10uM
CCN(CC)S(=O)(=O)c1ccc(N2CCCC2)c(C(=O)OCC(=O)N2CCCC2)c1 | -3.73%
CC(C)=CCN1CCN(Cc2cccn2-c2ncccn2)CC1CCO (stereo not shown) | -39.6%
FC(F)(F)c1cccc(CNC2CCN(Cc3ccccc3)CC2)c1 | -28.3%
COc1ccc(-c2noc(CCC(=O)NCCCN3CCN(c4ccc(F)cc4)CC3)n2)cc1 | -67.4%
O=C(CCC(=O)N1CCSc2ccccc21)NCCc1ccccc1 | -30.5%
CC(=O)N1CCN(CC(=O)Nc2ccccc2Sc2ccc(Cl)cc2)CC1 | -78%
O=S(=O)(c1ccccc1F)N1CCC(c2nc3ccccc3[nH]2)CC1 | -13.3%
CSc1ccccc1N1CCN(C(=O)Nc2ccc3c(c2)NC(=O)CO3)CC1 | -56.3%
Cc1noc(C)c1COC(=O)[C@@H](NC(=O)c1ccccc1)C(C)C | 11.5%
Cc1cccc(N2CCN(Cc3cc(=O)n4ccsc4n3)CC2)c1C | -37.1%
Cc1cc(C)c2nc(-c3ccccn3)cc(C(=O)n3cccn3)c2c1 | 22.9%
Cl.Fc1ccc2c(c1)nnn2C1CCN(Cc2nnnn2CCc2ccccc2)CC1 | -61.3%
c1cc2c3c(cccc3c1)C(N1CCCCC1)=N2 | -66.2%
O=C(C1=C(O)C(=O)N(c2ncccn2)C1c1cccs1)c1ccco1 (stereo not shown) | 14.3%
C=CCc1ccccc1OCC(O)CN(C(C)C)C(C)C.Cl (stereo not shown) | -59.2%
S=C(NCc1ccc(Cl)cc1Cl)Nc1ccccc1 | 10.1%
O=S(=O)(Nc1ccncc1)c1cc(Cl)c(Cl)cc1Cl | 0.0869%
O=C(Nc1cccc2ccccc12)c1cccc([N+](=O)[O-])c1 | 11.6%
CCOC(=O)C1=C(C)NC(=S)NC1c1ccc(-c2cccc(Cl)c2C)o1 (stereo not shown) | 14.4%
Cc1cccc2c3c([nH]c12)CCN(C)C3 | 10%
Nn1c(SCC(=O)NC2CCCCC2)nnc1-c1ccco1 | 4.3%

SMILES | hERG current change (%, negative = inhibition) at 10uM
CCC(=O)N1CCN(c2ccccc2NC(=O)COc2cccc(C)c2)CC1 | -38.2%
CC(=O)N1CCN(c2ccc(NC(=O)c3cccc([N+](=O)[O-])c3)cc2)CC1 | -3.59%
COc1cc(C(C(=O)Nc2c(C)cccc2C)N(C)C(=O)c2ccc(-n3cnnn3)cc2)ccc1O (stereo not shown) | -67.7%
NS(=O)(=O)c1cccc(NC(=O)COC(=O)C2(c3cccc(F)c3)CCCC2)c1 | -6.66%
Cc1ccc(/C=C/C(=O)Nc2ccc([N+](=O)[O-])cc2)o1 | -1.05%
Cc1nc2nc(C)c(CCC(=O)O)c(C)n2n1 | 8.07%
Cc1ccc(C(=O)N2CCN(c3ccccc3)CC2)cc1NC(=O)c1ccco1 | -45.7%
Cc1ccc([N+](=O)[O-])cc1S(=O)(=O)N1CCCC1 | 7.21%
O=C(NCC1CCCCC1)c1cccc([N+](=O)[O-])c1 | 9.98%
Cc1ccc(NCc2cccnc2)cc1 | 2.82%
CCn1c(=O)cc(SCC(=O)NCCN2CCN(Cc3ccccc3)CC2)c2ccccc21 | -49.4%
COc1ccc(CCNCc2ccncc2)cc1.O=C(O)C(=O)O | -13.7%
CC(=O)c1cccc(CN2CCN(Cc3ccc(F)cc3)C(CCO)C2)c1 (stereo not shown) | -32.9%
CCCC(=O)C1=C(O)C(C(=O)OC)C(C)(C)CC1=NC(C)C (stereo not shown) | 15.1%
COc1cccc(-c2cc(C(=O)NCCCn3ccnc3)c3ccccc3n2)c1 | -71.8%
Cc1cccc(OCCNc2ccc([N+](=O)[O-])cn2)c1 | -21.3%
O=C(CCS(=O)(=O)c1cc(Br)cc2c1N(C(=O)C1CC1)CC2)NCC1CCCO1 (stereo not shown) | 10.8%
CCCn1c(=O)c(C(=O)NNS(=O)(=O)c2ccc(NC(=O)OC)cc2)c(O)c2ccccc21 | 9.85%
COc1ccc(N2CCN(C(=S)NC(=O)c3cccs3)CC2)c([N+](=O)[O-])c1 | -47.8%
COCCN(CCOC)C(=S)Nc1ccccc1Cl | 6.62%
COc1ccc(C(=O)NC2CC2)cc1OC1CCN(Cc2cc(C)c(C)cc2C)CC1 | -83.1%

SMILES | hERG current change (%, negative = inhibition) at 10uM
CCOC(=O)C1CCCN(c2cc(=O)n(-c3ccccc3Cl)c(=O)[nH]2)C1 (stereo not shown) | 9.43%
O=C(ONC1=NCCCCC1)c1cccc([N+](=O)[O-])c1 | 0.994%
COc1ccc2[nH]c3c(NCc4ccco4)ncnc3c2c1 | -18.1%
Cc1nn2c(NCCCN(C)C)c3c(nc2c1-c1ccccc1)CCCC3 | -32.2%
O=C(CSc1nc2[nH]ncc2c(=O)[nH]1)NCCc1ccccc1 | 26.9%
N#C/C(=C\c1ccc(C#N)cc1)C(=O)c1ccccc1 | 10.7%
CCN1CCN(CCNC(=O)c2ccc(CS(=O)(=O)c3ccccc3C)o2)CC1 | -1.23%
Cc1ccc(S(=O)(=O)NNC(=O)C2COc3ccccc3O2)cc1 (stereo not shown) | 5.24%
Cc1c(N=Cc2nc3ccccc3[nH]2)c(=O)n(-c2ccccc2)n1C | 5.52%
Cc1ccc(OCC(=O)N2CCN(C3=NS(=O)(=O)c4ccccc43)CC2)cc1 | -60.8%
CCOc1ccc(C(C(=O)NC2CCCC2)N(C(=O)c2snc(C(N)=O)c2N)C2CCCC2)cc1 (stereo not shown) | -51.1%
CCOCCCNC(=O)Cc1ccc(OC)c(OC)c1 | 14.1%
Fc1ccc2c(c1)nnn2C1CCN(Cc2c(Cl)cccc2Cl)CC1 | 7.11%
Cc1cc2occ(CC(=O)N(C)CC(=O)Nc3ccc(F)cc3)c2cc1C | -9.51%
COC(=O)C[C@H]1c2cc(F)cc(F)c2S(=O)(=O)N1C1CCN(Cc2ccccc2)CC1 | -32%
CCOC(=O)C1(CCOc2ccccc2)CCN(Cc2cc(OC)c(O)c(OC)c2)CC1 | -77.6%
Cc1cccc(NC(=O)NC2(C)CCS(=O)(=O)C2)c1 (stereo not shown) | 6.52%
COc1ccc(-c2n[nH]c3c2CN(C(=O)c2ccc(OC)c(OC)c2)CC3)cc1 | -15.5%
O=C(CCN1CCc2ccccc2C1)Nc1ccccc1 | -24.2%
